Records with an inconclusive call do not appear. Active and inactive are the calls of the source. Unless noted, calls come from the whole dose curve.
Assays:
[1] = qHTS assay to identify small molecule antagonists of the sonic hedgehog signaling (Shh) pathway (AID 1259369); note: nearly all actives have a fitted effect of over 45% in size
Procedure, shortened: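 Cells are plated and held 4hr at 37 C, compounds (DMSO) are pinned in, conditioned medium is added to stimulate the pathway, and after 24hr luciferase reagent is added for 30min before luminescence is read.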

[2] = biological target: Estrogen receptor beta (Homo sapiens) (UniProt Q92731); assay: qHTS assay to identify small molecule agonists of the estrogen receptor beta (ER-beta) signaling pathway (AID 1259377; active = well fitted activation curve with a large enough effect in the signal ratio in the repeat runs, not every such curve was filed as active; the % refers to the signal ratio)
Procedure, shortened: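 Measured by fluorescence intensity from a B/G FRET beta-lactamase substrate (2 h, room temperature) in ER-beta-UAS-bla HEK293T cells treated with DMSO-dissolved compounds for 16 hr at 37C and 5% CO2.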

[3] = biological target: Estrogen receptor beta (Homo sapiens) (UniProt Q92731); assay: qHTS assay to identify small molecule antagonists of the estrogen receptor beta (ER-beta) signaling pathway (AID 1259378; active = well fitted inhibition curve with a large enough effect in the signal ratio in the repeat runs, not every such curve was filed as active; the % refers to the signal ratio)
Procedure, shortened: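 ER-beta-UAS-bla HEK293T (GripTite) cells in 2% charcoal-stripped FBS medium were preincubated 6 hr at 37C, dosed with compound, then stimulated with 1 nM E2 (final) for 16 hr; beta-lactamase reporter read by B/G FRET fluorescence after 2 hr substrate loading.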

[4] = qHTS assay to identify small molecule agonists of the androgen receptor (AR) signaling pathway in the presence of an antagonist - cell viability counter screen (AID 1259379; active = well fitted curve in the direction sought with a large enough effect in the repeat runs; an effect the other way counts as inactive or inconclusive;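 note: MDA-kb2 human breast cancer cells carrying an MMTV luciferase reporter; series mostly up to about 92 µM; nearly all actives have a fitted effect of over 25% in size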)
Procedure, shortened: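 Cytotoxicity is assessed by CellTiter-Fluor in MDA-kb2 cells carrying an MMTV-driven luciferase reporter. Cells receive 3.0uM nilutamide plus compounds at 15 concentrations and incubate 16 hr at 37C without CO2 before fluorescence reading.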

[5] = qHTS assay to identify small molecule agonists of the estrogen receptor beta (ER-beta) signaling pathway - cell viability counter screen (AID 1259380; active = well fitted curve in the direction sought with a large enough effect in the repeat runs; an effect the other way counts as inactive or inconclusive; note: nearly all actives have a fitted effect of over 30% in size)
Procedure, shortened: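 Cytotoxicity is measured in parallel with the reporter screen: after 16 hr compound exposure at 37C and a 2 hr LiveBLAzer step, CellTiter-Glo is added to the same ER-beta-UAS-bla HEK293T wells and luminescence read after 30 min.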

[6] = qHTS assay to identify small molecule antagonists of the estrogen receptor beta (ER-beta) signaling pathway - cell viability counter screen (AID 1259382; active = well fitted curve in the direction sought with a large enough effect in the repeat runs; an effect the other way counts as inactive or inconclusive; note: series mostly up to about 92 µM; nearly all actives have a fitted effect of over 55% in size)
Procedure, shortened: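 Cytotoxicity counter screen multiplexed with the beta-lactamase antagonist assay: GripTite HEK293T ER-beta-bla cells were treated 16 hr with test chemicals in the presence of 1nM 17-beta-estradiol, and viability was measured by CellTiter-Glo.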

[7] = biological target: Estrogen receptor (Homo sapiens) (UniProt P03372); assay: qHTS assay to identify small molecule agonists of the estrogen receptor alpha (ER-alpha) signaling pathway in the presence of an antagonist (AID 1259383); note: top concentration of the series differs between compounds; nearly all actives have a fitted effect of over 15% in size
Procedure, shortened: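 Agonist-mode confirmation in the presence of the ER antagonist ICI-182,780 at 10.0nM final. Breast-derived VM7Luc4E2 reporter cells were exposed to compounds for 22hr, and ERE-driven luciferase was quantified by luminescence.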

[8] = qHTS assay to identify small molecule agonists or antagonists of the thyroid stimulating hormone receptor (TSHR) signaling pathway - wild type cell line counter screen (AID 1259384)
Procedure, shortened: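 Wild-type HEK293 cells were plated 18 h at 37 C/5% CO2, pin-dosed with compound plus Ro20-1724 medium, held 30 min at room temperature, then given cAMP-d2 and anti-cAMP-cryptate; fluorescence was read after 1 h. Fifteen concentrations, triplicate.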

[9] = biological target: Thyrotropin receptor (Homo sapiens) (UniProt P16473); assay: qHTS assay to identify small molecule antagonists of the thyroid stimulating hormone receptor (TSHR) signaling pathway (AID 1259385); note: nearly all actives have a fitted effect of over 20% in size
Procedure, shortened: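 TSHR-HEK293 cells were plated and held 18 h at 37C/5% CO2, then given compound plus Ro20-1724 and stimulated with TSH at 1.5 ng/mL final. After 30 min at room temperature, cAMP was detected with cAMP-d2/anti-cAMP-cryptate (1 h) by fluorescence.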

[10] = biological target: Androgen receptor (Homo sapiens) (UniProt P10275); assay: qHTS assay to identify small molecule agonists of the androgen receptor (AR) signaling pathway in the presence of an antagonist (AID 1259381); note: nearly all actives have a fitted effect of over 15% in size
Procedure, shortened: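 Agonist-mode confirmation screen: human MDA-kb2 cells stably expressing luciferase under an MMTV promoter bearing AR and GR response elements, co-treated with 3.0uM nilutamide (final). Luminescence measured after 16hr compound incubation.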

Measured: Potency

Estrogen receptor beta (Homo sapiens), sequence (Q92731 whole entry, looked up): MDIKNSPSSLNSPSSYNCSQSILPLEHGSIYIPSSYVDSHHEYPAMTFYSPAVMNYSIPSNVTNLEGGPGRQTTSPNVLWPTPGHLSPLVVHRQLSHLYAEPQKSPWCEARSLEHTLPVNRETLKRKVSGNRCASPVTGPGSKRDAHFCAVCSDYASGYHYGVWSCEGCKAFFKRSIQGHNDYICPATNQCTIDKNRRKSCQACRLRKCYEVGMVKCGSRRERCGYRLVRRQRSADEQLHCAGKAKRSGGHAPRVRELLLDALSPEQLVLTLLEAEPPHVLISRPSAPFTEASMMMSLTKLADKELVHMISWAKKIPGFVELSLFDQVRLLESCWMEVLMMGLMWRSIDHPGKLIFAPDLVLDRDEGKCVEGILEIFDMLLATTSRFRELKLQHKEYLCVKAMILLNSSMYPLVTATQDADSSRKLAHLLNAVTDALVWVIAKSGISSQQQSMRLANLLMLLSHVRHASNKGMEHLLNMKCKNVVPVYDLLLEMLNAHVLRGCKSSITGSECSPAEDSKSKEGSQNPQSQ
Androgen receptor (Homo sapiens), sequence (P10275 whole entry, looked up): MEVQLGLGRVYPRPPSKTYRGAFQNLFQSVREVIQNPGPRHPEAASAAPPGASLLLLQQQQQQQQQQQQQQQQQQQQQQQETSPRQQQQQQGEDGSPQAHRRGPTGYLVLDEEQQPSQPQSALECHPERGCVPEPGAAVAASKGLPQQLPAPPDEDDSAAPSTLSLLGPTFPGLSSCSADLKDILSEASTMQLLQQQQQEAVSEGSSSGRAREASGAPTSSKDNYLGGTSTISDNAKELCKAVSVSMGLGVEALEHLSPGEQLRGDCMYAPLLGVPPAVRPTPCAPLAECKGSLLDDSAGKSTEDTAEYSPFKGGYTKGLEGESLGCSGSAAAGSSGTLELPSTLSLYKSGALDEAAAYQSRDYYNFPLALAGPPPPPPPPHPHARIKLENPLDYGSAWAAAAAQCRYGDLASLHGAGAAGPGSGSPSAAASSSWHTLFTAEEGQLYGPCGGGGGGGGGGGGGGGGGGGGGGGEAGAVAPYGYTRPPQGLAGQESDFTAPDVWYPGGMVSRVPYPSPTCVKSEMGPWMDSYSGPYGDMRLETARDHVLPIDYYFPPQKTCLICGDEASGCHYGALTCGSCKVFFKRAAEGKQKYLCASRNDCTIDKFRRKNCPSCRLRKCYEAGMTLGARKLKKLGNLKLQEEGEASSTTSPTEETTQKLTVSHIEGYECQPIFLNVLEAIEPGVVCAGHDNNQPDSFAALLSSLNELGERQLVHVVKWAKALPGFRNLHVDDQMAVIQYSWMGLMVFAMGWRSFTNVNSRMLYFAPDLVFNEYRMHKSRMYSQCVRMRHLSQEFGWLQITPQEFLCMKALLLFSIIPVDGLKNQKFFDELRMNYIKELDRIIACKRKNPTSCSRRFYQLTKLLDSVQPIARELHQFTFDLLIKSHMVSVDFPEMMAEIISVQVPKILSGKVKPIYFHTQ
Thyrotropin receptor (Homo sapiens), sequence (P16473 whole entry, looked up): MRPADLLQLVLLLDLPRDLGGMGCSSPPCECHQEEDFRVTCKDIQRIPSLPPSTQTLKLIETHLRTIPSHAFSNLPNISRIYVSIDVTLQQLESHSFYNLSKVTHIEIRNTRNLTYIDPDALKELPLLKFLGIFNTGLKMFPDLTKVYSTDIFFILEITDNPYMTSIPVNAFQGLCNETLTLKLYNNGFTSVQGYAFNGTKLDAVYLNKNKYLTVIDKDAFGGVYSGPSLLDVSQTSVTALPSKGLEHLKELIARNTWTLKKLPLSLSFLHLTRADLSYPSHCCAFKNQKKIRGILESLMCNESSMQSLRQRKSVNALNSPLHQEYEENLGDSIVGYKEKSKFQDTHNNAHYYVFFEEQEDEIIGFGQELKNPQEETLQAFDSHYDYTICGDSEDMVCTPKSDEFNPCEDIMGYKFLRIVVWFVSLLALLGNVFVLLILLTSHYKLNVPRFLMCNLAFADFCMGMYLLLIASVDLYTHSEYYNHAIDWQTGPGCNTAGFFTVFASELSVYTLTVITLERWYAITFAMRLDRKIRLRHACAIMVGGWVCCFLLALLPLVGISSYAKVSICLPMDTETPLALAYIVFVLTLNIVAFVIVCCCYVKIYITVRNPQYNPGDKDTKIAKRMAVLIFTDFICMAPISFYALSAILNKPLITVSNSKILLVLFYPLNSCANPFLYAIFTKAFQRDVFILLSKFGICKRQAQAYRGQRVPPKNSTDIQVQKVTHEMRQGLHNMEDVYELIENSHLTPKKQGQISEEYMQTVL
Estrogen receptor (Homo sapiens), sequence (P03372 whole entry, looked up): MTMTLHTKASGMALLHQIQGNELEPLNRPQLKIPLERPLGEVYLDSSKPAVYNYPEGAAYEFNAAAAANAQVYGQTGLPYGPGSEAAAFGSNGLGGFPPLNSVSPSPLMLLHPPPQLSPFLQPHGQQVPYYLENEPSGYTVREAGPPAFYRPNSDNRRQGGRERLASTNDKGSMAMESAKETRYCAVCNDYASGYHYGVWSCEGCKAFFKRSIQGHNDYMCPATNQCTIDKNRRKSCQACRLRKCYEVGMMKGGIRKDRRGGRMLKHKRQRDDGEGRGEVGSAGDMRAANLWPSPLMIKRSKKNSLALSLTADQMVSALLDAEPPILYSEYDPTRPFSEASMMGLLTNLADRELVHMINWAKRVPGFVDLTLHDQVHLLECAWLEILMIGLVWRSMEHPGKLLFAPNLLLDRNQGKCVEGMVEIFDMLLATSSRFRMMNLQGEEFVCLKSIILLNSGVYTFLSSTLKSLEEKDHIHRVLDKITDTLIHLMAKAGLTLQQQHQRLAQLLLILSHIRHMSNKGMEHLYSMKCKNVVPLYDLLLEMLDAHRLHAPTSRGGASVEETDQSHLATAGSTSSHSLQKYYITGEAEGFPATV

CCCCCCCCC1CCC(=O)O1 (configuration not stated)
inactive: [1] | [2] | [3] | [4] | [5] | [6] | [7] | [8] | [9]

C[C@@H](O)[C@H]1C(=O)N2C(C(=O)O)=C(SCCN=CN)C[C@H]12
inactive: [1] | [2] | [3] | [4] | [5] | [6] | [7] | [8]

CC(=O)NCCCCCC(=O)O
inactive: [1] | [2] | [3] | [4] | [5] | [6] | [7] | [8]

C=CCCCCCCCCCCCC
inactive: [1] | [2] | [3] | [4] | [5] | [10] | [6] | [8] | [9]

O=C1CC(c2ccc(Cl)cc2)CC(=O)N1
inactive: [1] | [2] | [3] | [4] | [5] | [6] | [7] | [8]

O=C1CCCC(=O)O1
inactive: [1] | [2] | [3] | [4] | [5] | [6] | [7] | [8] | [9]

C=C(C)C1CCC(C)(O)CC1 (configuration not stated)
inactive: [1] | [2] | [3] | [4] | [5] | [10] | [6] | [7] | [8] | [9]

Cc1ccsc1/C=C/C1=NCCCN1C
inactive: [1] | [2] | [3] | [4] | [5] | [6] | [7] | [8]

CCC(C)NC(N)=O (configuration not stated)
inactive: [1] | [2] | [3] | [4] | [5] | [10] | [6] | [7] | [8] | [9]

CC(S)C(=O)NCC(=O)O (configuration not stated)
inactive: [1] | [2] | [3] | [4] | [5] | [10] | [6] | [8] | [9]

CC(C)NCC(O)COc1cccc2[nH]ccc12 (configuration not stated)
inactive: [1] | [2] | [3] | [4] | [5] | [10] | [6] | [8] | [9]

C=C(C)C(=O)OCCOP(=O)(O)OCCOC(=O)C(=C)C
inactive: [1] | [2] | [3] | [4] | [5] | [6] | [7] | [8]

COc1ccc(-c2cc(=O)c3c(O)cc(O[C@@H]4O[C@H](CO[C@@H]5O[C@@H](C)[C@H](O)[C@@H](O)[C@H]5O)[C@@H](O)[C@H](O)[C@H]4O)cc3o2)cc1O
inactive: [1] | [2] | [3] | [4] | [5] | [6] | [7]

CC(=O)NCc1c(I)c(NC(C)=O)c(I)c(C(=O)O)c1I
inactive: [1] | [2] | [3] | [4] | [5] | [10] | [6] | [7] | [8]

COc1nccnc1NS(=O)(=O)c1ccc(N)cc1
inactive: [1] | [2] | [3] | [4] | [5] | [10] | [6] | [8] | [9]

O=C(Nc1ccc(Cl)c(Cl)c1)C1CC1
inactive: [1] | [2] | [3] | [4] | [5] | [10] | [6] | [7] | [8] | [9]

OCCN(CCO)c1cccc(Cl)c1
inactive: [1] | [2] | [3] | [4] | [5] | [10] | [6] | [8]

C=C(C)C(=O)OCC(C)(C)COC(=O)C(=C)C
inactive: [1] | [2] | [3] | [4] | [5] | [6] | [7]

CCN(C)C(=O)Oc1cccc([C@H](C)N(C)C)c1
inactive: [1] | [2] | [3] | [4] | [5] | [10] | [6] | [7] | [8]

O=C(O)CCSSCCC(=O)O
inactive: [1] | [2] | [3] | [4] | [5] | [10] | [6] | [7] | [8] | [9]

CCCCCCOC(=O)CC
inactive: [1] | [2] | [3] | [4] | [5] | [6] | [7]

CCCCCCCCCC(C)=O
inactive: [1] | [2] | [3] | [4] | [5] | [10] | [6] | [7] | [8] | [9]

O=C(O)c1ccc(Cl)cc1Cl
inactive: [1] | [2] | [3] | [4] | [5] | [6] | [7] | [8]

Cc1cc(Cl)c(C)cc1Cl
inactive: [1] | [2] | [3] | [4] | [5] | [10] | [6]

COCCOCCOCCOCCO
inactive: [1] | [2] | [3] | [4] | [5] | [10] | [6] | [7] | [8] | [9]

CCCOC(OCCC)OCCC
inactive: [1] | [2] | [3] | [4] | [5] | [6]

CC(=O)OC(C)OC(=O)C(C)c1ccc(-c2ccccc2)c(F)c1 (configuration not stated)
inactive: [1] | [2] | [3] | [4] | [5] | [10] | [6] | [7] | [8] | [9]

CNC(=O)[C@H]1O[C@@H](n2cnc3c(NCc4cc(Cl)ccc4OCc4cc(C)no4)ncnc32)[C@H](O)[C@@H]1N
inactive: [1] | [2] | [3] | [4] | [5] | [10] | [6] | [7] | [8]

CC(C)=O
inactive: [1] | [2] | [3] | [4] | [5] | [10] | [6] | [7] | [8] | [9]

Cc1cccc(C)c1NC(=O)c1ccccc1C(=O)O
inactive: [1] | [2] | [3] | [4] | [5] | [10] | [6] | [7] | [8]

CC(C)(C)c1nnc(NS(=O)(=O)c2ccc(N)cc2)s1
inactive: [1] | [2] | [3] | [4] | [5] | [10] | [6] | [7] | [8]

CC(C)CCCCOC(=O)c1ccccc1C(=O)OCCCCC(C)C
inactive: [1] | [2] | [3] | [4] | [5] | [6]

NCCS
inactive: [1] | [2] | [3] | [4] | [5] | [6]

C=COCCOCCOCCOC=C
inactive: [1] | [2] | [3] | [4] | [5] | [10] | [6] | [8] | [9]

CC(=O)CCCCn1c(=O)c2c(ncn2C)n(C)c1=O
inactive: [1] | [2] | [3] | [4] | [5] | [6] | [7] | [8] | [9]

CCCCCCCCSCC
inactive: [1] | [2] | [3] | [4] | [5] | [6] | [7] | [8]

CC(C)(C)NC(N)=O
inactive: [1] | [2] | [3] | [4] | [5] | [10] | [6] | [7] | [8] | [9]

CCCCC(CC)COCCO (configuration not stated)
inactive: [1] | [2] | [3] | [4] | [6] | [7] | [8] | [9]

COC(=O)CCc1ccc(OCC(O)CNC(C)C)cc1 (configuration not stated)
inactive: [1] | [2] | [3] | [4] | [6] | [8]

CCOC(=O)[C@H](CCc1ccccc1)N[C@@H](C)C(=O)N1C(=O)N(C)C[C@H]1C(=O)O
inactive: [1] | [2] | [3] | [4] | [5] | [6] | [7] | [8] | [9]

CN(C)c1ccc(C=O)cc1
inactive: [1] | [2] | [3] | [4] | [6] | [7] | [8] | [9]

CC(C)N(c1ccccc1)C(C)C
inactive: [1] | [2] | [3] | [4] | [5] | [6] | [7] | [8] | [9]

NS(=O)(=O)c1ccc(NC(=O)CCC(=O)O)cc1
inactive: [1] | [2] | [3] | [4] | [5] | [6] | [7] | [8] | [9]

O=Cc1ccc(Cl)c(Cl)c1
inactive: [1] | [2] | [3] | [4] | [5] | [6] | [8] | [9]

CC(C)OC(=O)CCCCC(=O)OC(C)C
inactive: [1] | [2] | [3] | [4] | [5] | [6] | [7] | [8] | [9]

Cc1ccc2c(c1)OCC(=O)CO2
inactive: [1] | [2] | [3] | [4] | [5] | [6] | [7] | [8] | [9]

C[C@H](N)[C@H](O)c1cccc(O)c1
inactive: [1] | [2] | [3] | [4] | [5] | [6] | [7] | [8] | [9]

CC(C)C[C@H](NC(=O)CNC(=O)[C@H](Cc1ccc(O)cc1)NC(=O)[C@H](CO)NC(=O)[C@H](Cc1c[nH]c2ccccc12)NC(=O)[C@H](Cc1cnc[nH]1)NC(=O)[C@@H]1CCC(=O)N1)C(=O)N[C@@H](CCCN=C(N)N)C(=O)N1CCC[C@H]1C(=O)NCC(N)=O (stereo in doubt)
inactive: [1] | [2] | [3] | [4] | [6]

C=C1CC/C=C(\C)CC[C@@H]2[C@@H]1CC2(C)C
inactive: [1] | [2] | [3] | [4] | [5] | [6] | [7] | [8] | [9]

c1ccc2c(c1)ccc1c3ccccc3ccc21
inactive: [1] | [2] | [3] | [4] | [5] | [6] | [8]

O=C(NCCN1CCOCC1)c1ccc(Cl)cc1
inactive: [1] | [2] | [3] | [4] | [6] | [8]

CC(C)CC(=O)O
inactive: [1] | [2] | [3] | [4] | [5] | [6] | [7] | [8] | [9]
